# Compound activity from PubChem.
# Plk1 PBD FP: Plk1 (human) PBD binding inhibition | P53350 | Plk1 PBD phosphopeptide binding, fluorescence polarization | inhibition, %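 (tested at about 20 µM)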 | 97,000 compounds, 0.13% hits | AID 693; in the data active means inhibition above about 34%, passing the limit was not always enough
# CD11b adhes inh: blocks human CD11b/CD18 adhesion to fibrinogen. P05107+P11215. inhibition, % at 10 µM. 93,000 compounds, 0.54% hits. K562 CD11b/CD18 adhesion to fibrinogen, ATPlite luminescence; Mn2+ added to activate the integrin;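 active means primary inhibition of 50% or more at 10 µM, then 40% or more on retest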
# Calb biofilm kill: kills Candida albicans biofilms | C. albicans biofilm + clotrimazole, Alamar Blue | inhibition, % at 6 µM | 85,000 compounds, 0.14% hits;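 active means inhibition above 20%; inactive means inhibition below 20%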;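 further: preformed 24 hr biofilms exposed to compound for 48 hr; 0% = biofilm without compound and 100% = blank killed by clotrimazole plus chlorhexidine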
# PLK1 inh: inhibitors of human PLK1 kinase. P53350. recombinant PLK1 kinase, TR-FRET peptide phosphorylation. inhibition, % at 10 µM. 97,000 compounds, 0.53% hits;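 active means inhibition of 50% or more in the single-concentration screen; inactive means inhibition below 50%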;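 further: 0% = DMSO max control and 100% = H-89 dihydrochloride min control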
# CD11b adhes enh: CD11b/CD18-fibrinogen binding enhancement | P05107+P11215 | K562 CD11b/CD18 adhesion to fibrinogen, ATPlite luminescence | activation, % at 10 µM | 93,000 compounds, 0.07% hits;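 active means 10 µM primary screen giving 50% or more activity, confirmed by 40% or more on retest at that dose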
# PLK1 confirm: PLK1 (human) kinase inhibition, confirmed; AID 744; recombinant PLK1 kinase, TR-FRET peptide phosphorylation; inhibition, % at 10 µM; shares compounds with PLK1 inh; 210 compounds, 20% hits;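 active means inhibition at or above 50% in each of two repeat confirmation tests; inconclusive means one repeat below 50% inhibition, the other above; inactive means both repeats at or below 50% inhibition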;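 further: 0% = DMSO max control and 100% = H-89 kinase-blocked min control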
# TR-FRET interf: counter-screen for Plk1 inhibitors: compound assay interference. shares compounds with PLK1 inh. inhibition (interference), % at 10 µM. 210 tested, under 10 active. Plk1 TR-FRET assay interference, compound added post-reaction;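 active means both duplicate runs show 50% or greater inhibition; inconclusive means only one duplicate run shows over 50% inhibition; inactive means both runs show under 50% inhibition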;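 further: 0% = DMSO max control and 100% = H-89 min control inhibited reaction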
# PBD redox DR: counter-screen for Plk1 PBD inhibitors: redox cycling H2O2 generation; shares compounds with Plk1 PBD FP; DTT; EC50, µM; 120 tested, under 10 active; AID 876; call rule not given here
# * marks the source's active call; other numbers are inactive results; ? = inconclusive; . = no result shown. Compounds with a hit are over-represented: about 1.1% of the library has one in this group of screens.
SMILES,Plk1 PBD FP,CD11b adhes inh,Calb biofilm kill,PLK1 inh,CD11b adhes enh,others
CN1CSC(=S)N(C)C1,23,-7,1,4,0,
O=c1[nH]c(=O)n(Cc2ccccc2)c(O)c1C=NCCN1CCOCC1,.,-11,0,.,2,
Cc1nc2c(=O)n(C)c(=O)nc-2n(C)n1,116*,.,5,-12,.,PBD redox DR=1.6*
COc1ccc(Cn2c(N)c(C(=O)NCc3ccco3)c3nc4ccccc4nc32)cc1OC,-13,-3,.,72*,-3,PLK1 confirm=71*;TR-FRET interf=-43
CCOC(=O)c1ccc(NC(=O)c2c(O)[nH]c(=O)[nH]c2=O)cc1,59*,-5,8,9,-3,PBD redox DR=>50
O=C(Oc1c(Cl)cc(Cl)c2ccccc12)N1CCCCC1,-15,56*,7,-12,-5,
COc1ccc(C(=O)N2CCOCC2)cc1S(=O)(=O)N1CCC(C)CC1,16,-14,.,-9,-2,
CC1CCN(S(=O)(=O)c2ccc(NN=C(C#N)C#N)cc2)CC1,-1,98*,.,-21,-9,
O=c1[nH]c(=O)n(Cc2ccco2)c(O)c1C=NCCCn1ccnc1,-22,-20,12,-2,-4,
CCCN(CC#CCO)CCC,-1,.,.,7,.,
CCCNC(=O)c1c(N)n(Cc2ccco2)c2nc3ccccc3nc12,-26,-6,6,-8,-1,
O=C1C(=O)c2ccccc2-c2ccccc21,95*,60*,.,3,-7,PBD redox DR=>50
CC(C)C12CN3CC(C(C)C)(CN(C1)C3c1cccnc1)C2=O (configuration not stated),23,.,6,-8,.,
CN1/C(=C\C=C\C2=[N+](C)c3ccc4ccccc4c3C2(C)C)C(C)(C)c2ccccc21,-4,.,-16,86*,.,PLK1 confirm=?;TR-FRET interf=11
